Experimental data published in paper PMC8384837, “Expanding the binding specificity for RNA recognition by a PUF domain”.

Assays:
Assay in all cases: yeast three-hybrid, YBZ-1, SC-Leu-His + 0.5 mM 3-AT, 4 days
Details in all cases: tags: N-Gal4 AD-HA kept; label: inside an RPR1-promoter hybrid RNA with tandem MS2 sites; ssRNA
[1] = molecular target: PUM1 PUF domain R7-KGV (Homo sapiens, UniProt Q14671 828-1176, S1079K;N1080G;E1083V)
Outline: (§1)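 The interaction score is the logarithmic change in variant frequency from input to selection. It uses log2, with a pseudocount of 1 for absent variants, and frequencies came from PCR-amplified, Illumina-sequenced repeat regions. The libraries were Pumilio-1 PUF domains randomized at the three base-contacting residues per repeat, co-expressed with matching RNA elements in strain YBZ-1 (LexA–MS2 coat fusion, HIS3 reporter). Plating lasted four days on SC-Leu (input) or SC-Leu-His + 0.5 mM 3-AT (selection).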

[2] = molecular target: PUM1 PUF domain R4-EHT (Homo sapiens, UniProt Q14671 828-1176, N971E;Q975T)
Outline: as §1

[3] = molecular target: PUM1 PUF domain R5-RFN (Homo sapiens, UniProt Q14671 828-1176, C1007R;R1008F;Q1011N)
Outline: as §1

[4] = molecular target: PUM1 PUF domain R5-GWY (Homo sapiens, UniProt Q14671 828-1176, C1007G;R1008W;Q1011Y)
Outline: as §1

[5] = molecular target: PUM1 PUF domain R3-TWD (Homo sapiens, UniProt Q14671 828-1176, C935T;R936W;Q939D)
Outline: as §1

[6] = molecular target: PUM1 PUF domain R3-WWS (Homo sapiens, UniProt Q14671 828-1176, C935W;R936W;Q939S)
Outline: as §1

[7] = molecular target: PUM1 PUF domain R8-WFR (Homo sapiens, UniProt Q14671 828-1176, N1122W;Y1123F;Q1126R)
Outline: as §1

[8] = molecular target: PUM1 PUF domain R1-NYV (Homo sapiens, UniProt Q14671 828-1176, S863N;R864Y;Q867V)
Outline: as §1

[9] = molecular target: PUM1 PUF domain R8-HHP (Homo sapiens, UniProt Q14671 828-1176, N1122H;Y1123H;Q1126P)
Outline: as §1

[10] = molecular target: PUM1 PUF domain R3-RSD (Homo sapiens, UniProt Q14671 828-1176, C935R;R936S;Q939D)
Outline: as §1

Sequence of PUM1 PUF domain R5-RFN (Q14671 828-1176 C1007R/R1008F/Q1011N): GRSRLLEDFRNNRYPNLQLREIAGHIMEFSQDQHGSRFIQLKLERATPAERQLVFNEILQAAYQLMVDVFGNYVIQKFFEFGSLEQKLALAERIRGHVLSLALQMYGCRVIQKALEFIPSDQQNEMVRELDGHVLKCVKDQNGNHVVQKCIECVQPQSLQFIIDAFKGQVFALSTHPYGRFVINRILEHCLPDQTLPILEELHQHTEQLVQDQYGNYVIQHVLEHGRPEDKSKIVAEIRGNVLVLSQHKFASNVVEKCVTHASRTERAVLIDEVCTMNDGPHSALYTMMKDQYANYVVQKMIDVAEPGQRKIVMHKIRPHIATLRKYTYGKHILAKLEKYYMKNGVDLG
Sequence of PUM1 PUF domain R8-WFR (Q14671 828-1176 N1122W/Y1123F/Q1126R): as the sequence (Q14671 828-1176 C1007R/R1008F/Q1011N) above, with R180C, F181R, N184Q, N295W, Y296F, Q299R counted along it
Sequence of PUM1 PUF domain R3-WWS (Q14671 828-1176 C935W/R936W/Q939S): as the sequence (Q14671 828-1176 C1007R/R1008F/Q1011N) above, with C108W, R109W, Q112S, R180C, F181R, N184Q counted along it
Sequence of PUM1 PUF domain R3-TWD (Q14671 828-1176 C935T/R936W/Q939D): as the sequence (Q14671 828-1176 C1007R/R1008F/Q1011N) above, with C108T, R109W, Q112D, R180C, F181R, N184Q counted along it
Sequence of PUM1 PUF domain R3-RSD (Q14671 828-1176 C935R/R936S/Q939D): as the sequence (Q14671 828-1176 C1007R/R1008F/Q1011N) above, with C108R, R109S, Q112D, R180C, F181R, N184Q counted along it
Sequence of PUM1 PUF domain R5-GWY (Q14671 828-1176 C1007G/R1008W/Q1011Y): as the sequence (Q14671 828-1176 C1007R/R1008F/Q1011N) above, with R180G, F181W, N184Y counted along it
Sequence of PUM1 PUF domain R8-HHP (Q14671 828-1176 N1122H/Y1123H/Q1126P): as the sequence (Q14671 828-1176 C1007R/R1008F/Q1011N) above, with R180C, F181R, N184Q, N295H, Y296H, Q299P counted along it
Sequence of PUM1 PUF domain R4-EHT (Q14671 828-1176 N971E/Q975T): as the sequence (Q14671 828-1176 C1007R/R1008F/Q1011N) above, with N144E, Q148T, R180C, F181R, N184Q counted along it
Sequence of PUM1 PUF domain R1-NYV (Q14671 828-1176 S863N/R864Y/Q867V): as the sequence (Q14671 828-1176 C1007R/R1008F/Q1011N) above, with S36N, R37Y, Q40V, R180C, F181R, N184Q counted along it
Sequence of PUM1 PUF domain R7-KGV (Q14671 828-1176 S1079K/N1080G/E1083V): as the sequence (Q14671 828-1176 C1007R/R1008F/Q1011N) above, with R180C, F181R, N184Q, S252K, N253G, E256V counted along it

GGCUAGAACUAGUGGAUCCCCCGGCGCCCGGCGGCUCGAGCCCGGGUAAGUUUAAAUAGUCUGCAUGCCGCCGGGCGCCAUGCCUGCAGGUCGACUCUAGAAAACAUG
binding signal [1]: 3.27 log2 enrichment (interaction score)

GGCUAGAACUAGUGGAUCCCCCGGCGCCCGGCGGCUCGAGCCCGGGUAAGUGUAUAUAGUCUGCAUGCCGCCGGGCGCCAUGCCUGCAGGUCGACUCUAGAAAACAUG
binding signal [2]: 2.46 log2 enrichment (interaction score)

GGCUAGAACUAGUGGAUCCCCCGGCGCCCGGCGGCUCGAGCCCGGGUAAGUGUUAAUAGUCUGCAUGCCGCCGGGCGCCAUGCCUGCAGGUCGACUCUAGAAAACAUG
binding signal [3]: 3.08 log2 enrichment (interaction score)

GGCUAGAACUAGUGGAUCCCCCGGCGCCCGGCGGCUCGAGCCCGGGUAAGUGUGAAUAGUCUGCAUGCCGCCGGGCGCCAUGCCUGCAGGUCGACUCUAGAAAACAUG
binding signal [3]: 3.16 log2 enrichment (interaction score) | binding signal [4]: 2.71 log2 enrichment (interaction score)

GGCUAGAACUAGUGGAUCCCCCGGCGCCCGGCGGCUCGAGCCCGGGUAAGUGUAAGUAGUCUGCAUGCCGCCGGGCGCCAUGCCUGCAGGUCGACUCUAGAAAACAUG
binding signal [5]: 2.42 log2 enrichment (interaction score) | binding signal [6]: 5.24 log2 enrichment (interaction score)

GGCUAGAACUAGUGGAUCCCCCGGCGCCCGGCGGCUCGAGCCCGGGUAAGUGUAAAUAGUCUGCAUGCCGCCGGGCGCCAUGCCUGCAGGUCGACUCUAGAAAACAUG
binding signal [6]: 2.73 log2 enrichment (interaction score) | binding signal [7]: 4.29 log2 enrichment (interaction score)

GGCUAGAACUAGUGGAUCCCCCGGCGCCCGGCGGCUCGAGCCCGGGUAAGUGUAAAUUGUCUGCAUGCCGCCGGGCGCCAUGCCUGCAGGUCGACUCUAGAAAACAUG
binding signal [8]: 3.91 log2 enrichment (interaction score)

GGCUAGAACUAGUGGAUCCCCCGGCGCCCGGCGGCUCGAGCCCGGGUAAGCGUAAAUAGUCUGCAUGCCGCCGGGCGCCAUGCCUGCAGGUCGACUCUAGAAAACAUG
binding signal [7]: 4.73 log2 enrichment (interaction score)

GGCUAGAACUAGUGGAUCCCCCGGCGCCCGGCGGCUCGAGCCCGGGUAAGGGUAAAUAGUCUGCAUGCCGCCGGGCGCCAUGCCUGCAGGUCGACUCUAGAAAACAUG
binding signal [9]: 2.56 log2 enrichment (interaction score)

GGCUAGAACUAGUGGAUCCCCCGGCGCCCGGCGGCUCGAGCCCGGGUAAGUGUAAUUAGUCUGCAUGCCGCCGGGCGCCAUGCCUGCAGGUCGACUCUAGAAAACAUG
binding signal [10]: 3.6 log2 enrichment (interaction score)
